Compounds without any hit were thinned out: in the full panel of roughly 83,000, 20% have a hit.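 Single-concentration screen, 48 h exposure, 96-well plates. Endpoint: percent growth. Below 10 = active.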 Values without a mark were called inactive. Active and inactive are the calls of the source.
Each molecule was assayed on KM12 colon (assay: NCI-60 one-dose screen, 48 h (100 = growth as untreated, 0 = no growth, -100 = all killed)). Conditions: 10 µM unless noted.

Compound | growth
COc1ccc(/C=C(\C#N)n2nnc3cc(F)c(F)cc32)c(OC)c1OC | 67.8%
C=C(CNCCc1ccc(O)cc1)[C@@H]1CC[C@]2(COC3CCCCO3)CC[C@]3(C)[C@H](CC[C@@H]4[C@@]5(C)CCC(NCCO)C(C)(C)[C@@H]5CC[C@]43C)[C@@H]12 (stereo partly drawn) | -84.9% (active)
C[C@@H]1CC[C@@H]2[C@@H]1[C@H](OC(=O)c1ccc3ccccc3c1)[C@]1(C3CCCCC3)C[C@@H](OC(=O)CO)[C@@]2(C)O1 | 54.2%

— PubChem BioAssay (NCI)
